# Compounds without any hit were thinned out: in the full panel of roughly 83,000, 20% have a hit.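 Step 1: grow cells in 96-well plates. Step 2: add test compound at a single concentration. Step 3: incubate 48 h. Step 4: record percent growth.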 A number with no mark means an inactive call. Calls of active or inactive are those of the source. The calls were made as follows: active = growth percent below 10; inactive = the rest.
# Tested on: SF-539 CNS
# Assay: NCI-60 one-dose screen, 48 h (100 = growth as untreated, 0 = no growth, -100 = all killed)
# Conditions: 10 µM unless noted
row,Structure (SMILES),growth
1,COc1cc(-c2nc(-c3nc4cc(C(=O)c5ccccc5)ccc4[nH]3)cc3c2[nH]c2ccccc23)cc(OC)c1OC,80.6%
2,COc1cc(C2=NOC(c3cc(OC)c(OC)c(OC)c3)C2)ccc1OCCCCOc1cc2c(cc1OC)C(=O)N1CCC[C@H]1C=N2 (stereo partly drawn),-89.6% (active)
3,O=C(CCCCCCc1nc2ccc(Br)cc2[nH]1)NO,17.8%
4,CCCCOc1ncnc2nc[nH]c12,102%
5,CC(C)=CCC[C@H](C)c1ccc(C)c2c1OCN(CCO)C2,88.2%
6,O=C(Nc1cccc(Cl)c1)Nc1cc(C(F)(F)F)ccc1Cl,43.5%
7,CCCCC(CCc1ccccn1)C(=O)c1ccccc1 (stereo not drawn),107%
8,Nc1cccc(S(=O)(=O)c2cccc(N)c2)c1,113%
9,O=C(Nc1ccc2ncnc(Nc3ccc(F)c(Cl)c3)c2c1)c1cccs1,63.5%
10,O=[N+]([O-])c1ccccc1CN1CCCCC1,104%
11,COc1cc2c(cc1OCCCOc1cc3c(cc1OC)C(=O)N1CCC[C@H]1C=N3)C=CC(C)(C)O2,126%
12,CCCCCCCCCC1=NC(C)(C)CN1C(C)(C)CO,87.3%
13,COCCn1c(Nc2ccc(C(=O)NO)cc2)nc2ccccc21,62%
14,O=C(CSc1ccc(Cl)cc1)Nc1ccc(-c2nc3ccccc3s2)c(Cl)c1,93.1%
15,COc1cc(/C=C2\C(=O)Nc3ccc(N(C)C)cc32)cc(OC)c1OC,10.3%
16,CC(C)(C)NC(=O)C(OC(=O)C1CCc2cc(F)ccc2O1)c1ccccc1Cl (stereo not drawn),108%
17,CSCCC1NC(=O)C(C(C)=Nc2ccccc2)=C1O (stereo not drawn),119%
18,CC1(C)C2CCC(O)(C(=O)O)C1C2 (stereo not drawn),103%
19,COc1ccc(CCN2COc3c([C@@H](C)CCC=C(C)C)ccc(C)c3C2)cc1OC,80.5%
20,COc1ccc(C(=O)C(CN(C)C)c2ccccc2)cc1 (stereo not drawn),14.2%

row,Structure (SMILES),growth
1,Oc1ccc(CCCCCCc2ccc(O)cc2)cc1,42%
2,c1ccc(C2=Nc3ccccc3SC2)cc1,103%
3,O=C(O)c1cn(-c2ccccc2)nc1-c1ccc(O)cc1,101%
4,COc1cc(/C=C/C(=O)c2c(C)nc3ccccc3c2C)ccc1OCCCOc1cc2c(cc1OC)C(=O)N1CCC[C@H]1C=N2,-87% (active)
5,COc1ccc(Br)c2ccccc12,109%
6,CC(=O)c1cccc(Nc2ncnc3ccc(NC(=O)c4ccco4)cc23)c1,103%
7,CCN(CC)c1ccc(C(=N)c2ccc(N(C)C)cc2)cc1,-37.4% (active)
8,CCCCCCCCCCCCCCCCCC1=NC(C)(C)CN1C(C)(C)CO,-45% (active)
9,COC(=O)c1ccc(NC(N)=NCCC(C)(C)c2ccc(C(F)(F)F)cc2)nc1,79.3%
10,CCCCCCCCCCCC1=NC(C)(C)CN1C(C)(C)CO,57.9%
11,CO[C@@]12[C@@H]3NC3CN1C1=C(C(=O)C(N)=C(C)C1=O)[C@@H]2COC(N)=O (stereo partly drawn),11.8%
12,Cc1cc(NC(=O)c2ccc(N)cc2)ccc1N=Nc1ccc2cc(S(=O)(=O)O)cc(S(=O)(=O)O)c2c1,107%
13,CCCCCCCCCCCCCCCC1=NCC[N+]1(CCO)CCO,73.3%
14,CC1CN(CCCOC(=O)Nc2ccc(Cl)cc2)CCN1C(C)(C)C (stereo not drawn),125%
15,O=c1c2sc3ccccc3c2nnn1-c1ccc(F)c(Cl)c1,65.4%
16,Clc1ccccc1Nc1nnc(-c2ccncc2)s1,108%
17,COc1cc2c(cc1I)-c1c(cc(OC)c(OC)c1OC)CC[C@@H]2NC(C)=O,-30.6% (active)
18,COC(=O)c1cc(Cl)cc([N+](=O)[O-])c1O,107%
19,CCN(CC)c1ccc2nc3c4ccccc4c(=O)cc-3n(-c3ccccc3)c2c1,-30% (active)

# Tested on: UACC-257 melanoma
# Assay: as above
# Conditions: 10 µM unless noted
row,Structure (SMILES),growth
1,COc1cc(-c2nc(-c3nc4cc(C(=O)c5ccccc5)ccc4[nH]3)cc3c2[nH]c2ccccc23)cc(OC)c1OC,109%
2,COc1cc(C2=NOC(c3cc(OC)c(OC)c(OC)c3)C2)ccc1OCCCCOc1cc2c(cc1OC)C(=O)N1CCC[C@H]1C=N2 (stereo partly drawn),13.7%
3,O=C(CCCCCCc1nc2ccc(Br)cc2[nH]1)NO,-11% (active)
4,CCCCOc1ncnc2nc[nH]c12,101%
5,CC(C)=CCC[C@H](C)c1ccc(C)c2c1OCN(CCO)C2,92.3%
6,O=C(Nc1cccc(Cl)c1)Nc1cc(C(F)(F)F)ccc1Cl,19.6%
7,CCCCC(CCc1ccccn1)C(=O)c1ccccc1 (stereo not drawn),123%
8,Nc1cccc(S(=O)(=O)c2cccc(N)c2)c1,119%
9,O=C(Nc1ccc2ncnc(Nc3ccc(F)c(Cl)c3)c2c1)c1cccs1,101%
10,O=[N+]([O-])c1ccccc1CN1CCCCC1,110%
11,COc1cc2c(cc1OCCCOc1cc3c(cc1OC)C(=O)N1CCC[C@H]1C=N3)C=CC(C)(C)O2,83.9%
12,CCCCCCCCCC1=NC(C)(C)CN1C(C)(C)CO,121%
13,COCCn1c(Nc2ccc(C(=O)NO)cc2)nc2ccccc21,27.8%
14,O=C(CSc1ccc(Cl)cc1)Nc1ccc(-c2nc3ccccc3s2)c(Cl)c1,84.5%
15,COc1cc(/C=C2\C(=O)Nc3ccc(N(C)C)cc32)cc(OC)c1OC,-11% (active)
16,CC(C)(C)NC(=O)C(OC(=O)C1CCc2cc(F)ccc2O1)c1ccccc1Cl (stereo not drawn),106%
17,CSCCC1NC(=O)C(C(C)=Nc2ccccc2)=C1O (stereo not drawn),113%
18,CC1(C)C2CCC(O)(C(=O)O)C1C2 (stereo not drawn),124%
19,COc1ccc(CCN2COc3c([C@@H](C)CCC=C(C)C)ccc(C)c3C2)cc1OC,48.1%
20,COc1ccc(C(=O)C(CN(C)C)c2ccccc2)cc1 (stereo not drawn),2.45% (active)

row,Structure (SMILES),growth
1,Oc1ccc(CCCCCCc2ccc(O)cc2)cc1,91.4%
2,c1ccc(C2=Nc3ccccc3SC2)cc1,105%
3,O=C(O)c1cn(-c2ccccc2)nc1-c1ccc(O)cc1,85.1%
4,COc1cc(/C=C/C(=O)c2c(C)nc3ccccc3c2C)ccc1OCCCOc1cc2c(cc1OC)C(=O)N1CCC[C@H]1C=N2,-1.91% (active)
5,COc1ccc(Br)c2ccccc12,100%
6,CC(=O)c1cccc(Nc2ncnc3ccc(NC(=O)c4ccco4)cc23)c1,94.7%
7,CCN(CC)c1ccc(C(=N)c2ccc(N(C)C)cc2)cc1,-3.29% (active)
8,CCCCCCCCCCCCCCCCCC1=NC(C)(C)CN1C(C)(C)CO,-41% (active)
9,COC(=O)c1ccc(NC(N)=NCCC(C)(C)c2ccc(C(F)(F)F)cc2)nc1,38.8%
10,CCCCCCCCCCCC1=NC(C)(C)CN1C(C)(C)CO,-23.4% (active)
11,CO[C@@]12[C@@H]3NC3CN1C1=C(C(=O)C(N)=C(C)C1=O)[C@@H]2COC(N)=O (stereo partly drawn),-11.7% (active)
12,Cc1cc(NC(=O)c2ccc(N)cc2)ccc1N=Nc1ccc2cc(S(=O)(=O)O)cc(S(=O)(=O)O)c2c1,102%
13,CCCCCCCCCCCCCCCC1=NCC[N+]1(CCO)CCO,102%
14,CC1CN(CCCOC(=O)Nc2ccc(Cl)cc2)CCN1C(C)(C)C (stereo not drawn),108%
15,O=c1c2sc3ccccc3c2nnn1-c1ccc(F)c(Cl)c1,64.1%
16,Clc1ccccc1Nc1nnc(-c2ccncc2)s1,108%
17,COc1cc2c(cc1I)-c1c(cc(OC)c(OC)c1OC)CC[C@@H]2NC(C)=O,56.7%
18,COC(=O)c1cc(Cl)cc([N+](=O)[O-])c1O,100%
19,CCN(CC)c1ccc2nc3c4ccccc4c(=O)cc-3n(-c3ccccc3)c2c1,-15.8% (active)
